Bioassay records from PubChem BioAssay.
A selection: hits, their analogues and other compounds. The true share with any hit is near 15%.
Gal4-VP16 FLuc: counter-screen for ROR gamma inhibitors: Gal4-VP16 reporter | Drosophila S2 Gal4-VP16 UAS-luciferase, luminescence, 20 h | Potency, µM (titrated, usually from 53.6 µM), without a hit: at the top dose activity, negative = inhibition, actives largely listed as inhibitors | hit rate 3.5% among 310,000;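 note: Gal4-VP16 expression switched on by copper sulfate through the metallothionein promoter; nearly all actives have a fitted effect of over 50% in size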
ELG1 repair inh: ELG1-dependent DNA repair inhibition | Potency, µM (titrated, usually from 46.1 µM), inactives show at the top dose activity change, negative = inhibition, actives largely listed as inhibitors | hit rate 2.3% among 330,000 | HEK293T ELG1-luciferase reporter, luminescence, 16 h; DNA damage induced by 5-fluorouridine; note: nearly all actives have a fitted effect of over 55% in size
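Cells (2,000 per well) received 5-fluorouridine plus test compound or DMSO and were incubated 16 hr at 37 °C, 5% CO2. Luciferase activity was read by luminescence 30 min after ONE-Glo addition; signal suppression marked inhibition of damage-induced ELG1 function.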
TDP1 cell noCPT: qHTS for Inhibitors of human tyrosyl-DNA phosphodiesterase 1 (TDP1): qHTS in cells in absence of CPT | hit rate 15% among 420,000 | Potency, µM (top dose mostly 46.2 µM), for the others: at the highest dose activity change, negative = growth inhibition, hits mostly inhibitors | AID 686978, 2013 | DT40 Tdp1-/- hTDP1 cells, no CPT, ATP luminescence, 48 h; note: nearly all actives have a fitted effect of over 55% in size
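Chicken DT40 Tdp1-/- cells complemented with human TDP1, screened without camptothecin (DMSO vehicle only), 400 cells/well. Compounds pin-transferred, cells incubated at 37 °C for at least 48 hr. Growth read as ATP-dependent luminescence (CellTiter-Glo, 30 min at RT).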
12-LOX inh: inhibitors of human 12S-lipoxygenase ALOX12 | Potency, µM (highest dose often 108 µM), for the others: at the highest dose activity change, negative = inhibition, usual class: inhibitors | P18054 | purified 12hLO, xylenol orange hydroperoxide absorbance | hit rate 1.1% among 580,000
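Purified human 12hLO (150 nM final) in 25 mM Hepes, 0.01% Triton X-100, pH 7.0 was preincubated 15 min at room temperature with compound. Then 40 uM arachidonic acid was added, 30 min. Hydroperoxide was read by Fe-XO absorbance ratio 573/405 nm.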
TDP1 cell CPT: DT40-hTDP1 cell growth loss with CPT; chicken DT40 Tdp1-/-;hTDP1 cells + 20 nM CPT, ATP luminescence, 48 h; Potency, µM (highest dose often 46.2 µM), for the others: top-dose activity change, negative = growth inhibition, actives largely listed as inhibitors; hit rate 12% among 420,000; AID 686979; note: nearly all actives have a fitted effect of over 55% in size
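Cell growth measured by CellTiter-Glo luminescence after a minimum 48 h, 37 C compound exposure with 20 nM CPT in Tdp1-knockout DT40 cells stably expressing hTDP1, seeded 400/well; qHTS titration format.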
RORg inh: ROR gamma (mouse) transcription inhibition | hit rate 5.4% among 310,000 | AID 2551 | Potency, µM (highest dose often 53.6 µM), for the others: at the highest dose activity change, negative = inhibition, usual class: inhibitors | Drosophila S2 Gal4-RORgamma UAS-luciferase reporter, 20 h; note: nearly all actives have a fitted effect of over 60% in size
Target sequence (P51450 whole entry, looked up, the tested form may be a part): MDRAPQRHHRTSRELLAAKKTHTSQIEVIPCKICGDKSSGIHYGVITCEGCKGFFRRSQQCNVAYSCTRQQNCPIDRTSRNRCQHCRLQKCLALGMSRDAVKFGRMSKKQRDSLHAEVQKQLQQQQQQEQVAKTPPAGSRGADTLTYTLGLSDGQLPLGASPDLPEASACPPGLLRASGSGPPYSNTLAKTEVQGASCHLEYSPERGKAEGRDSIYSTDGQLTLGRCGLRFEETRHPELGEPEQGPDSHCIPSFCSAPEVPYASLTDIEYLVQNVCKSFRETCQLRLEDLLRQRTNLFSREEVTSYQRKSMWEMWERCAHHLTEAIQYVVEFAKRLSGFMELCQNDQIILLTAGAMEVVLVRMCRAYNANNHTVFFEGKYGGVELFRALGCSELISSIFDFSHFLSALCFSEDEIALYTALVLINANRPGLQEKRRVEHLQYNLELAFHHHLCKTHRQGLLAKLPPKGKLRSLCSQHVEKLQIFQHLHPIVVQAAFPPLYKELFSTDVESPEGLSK
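Drosophila S2 cells stably expressing Gal4-DBD/mouse RORγ fusion under metallothionein promoter plus UAS-luciferase; compound 1 h, then 700 uM CuSO4 induction for 20 h at ambient temperature; inhibition read as reduced luminescence.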
Numbers without * were called inactive; u = inconclusive; x = no result given; [ ] = dose if it differs, or a comment. Calls come from the whole dose curve; as a rule, active = well fitted curve in the direction sought with a large enough effect; inconclusive = small, poorly fitted or top-dose-only effect, or another doubt; inactive = no such curve, though single readings can be large; an effect the other way counts as inactive or inconclusive. % is set by controls: 0 for no effect and ±100 for the full control effect; potency is the fitted concentration of half-maximal effect.

SMILES	Gal4-VP16 FLuc	ELG1 repair inh	TDP1 cell noCPT	12-LOX inh	TDP1 cell CPT	RORg inh
COC(=O)N/N=C/c1cccc([N+](=O)[O-])c1	-13.1%	-10.6%	-3.4%	82.9%	6.6%	15.4%
CCOC(=O)c1c(C)oc2cc(Br)c(OC(=O)N3CCOCC3)cc12	-8.2%	23.1µM*	-23.7%	0.0%	-26.9%	5.2%
COc1cccc(NC(=O)N[C@H]2C[C@@H](C(=O)N(C)CC(N)=O)N(C(=O)c3cnccn3)C2)c1	x	x	x	-21.7%	x	x
CC(C)(C)CC(=O)NC(=S)Nc1ccccc1C(F)(F)F	20µM*	2.5%	u	-14.1%	u	3.16µM*
COc1ccc(-c2cc3nc(C4CCN(C(=O)OC(C)(C)C)CC4)c(C(=O)Nc4cc(C)cc(C)c4)cn3n2)cc1	x	x	16.4µM*	1.5%	u	x
COc1cc2cc(CN3CCC[C@@H]3CO)c(-c3cccc(Cl)c3)nc2cc1OC	x	x	x	88.3%	x	x
CSC1=N/C(=C\C=C\c2ccco2)C(=O)S1	x	x	x	3.16µM*	x	x
CCCC(=O)C1=C(c2ccccc2)C(C#N)(C#N)C(C#N)=C1N	2.9%	8.4%	14.6µM*	u	18.4µM*	14.1%
COc1cccc(NC(=O)C2CCCN(S(=O)(=O)c3cccc4cccnc34)C2)c1 (centres undefined)	-7.4%	u	u	7.4%[57.4 µM]	u	40.5%
CC1(C)Cc2c(sc3nc4n(c(=N)c23)CCC4)CO1	6.2%	-6.8%	-1.7%	33.0%	-13.4%	-32.3%
CCN(CC)c1ccc2c(C)c(Cl)c(=O)oc2c1	2.8%	u	u	-22.2%	-1.8%	11.4%
O=S(=O)(c1cccc(F)c1)N1CCc2sccc2C1c1ccc(OC(F)(F)F)cc1 (centres undefined)	-7.0%	u	14.6µM*	179.8%	u	16.8%
Cc1ccc2sc(-c3ccc(NC(=O)CCN4C(=O)c5ccccc5C4=O)cc3)nc2c1	u	u	x	8.6%	x	1.12µM*
COc1ccc(C(=O)N/N=C/c2ccc(OC)c(OS(=O)(=O)c3ccccc3)c2)cc1	2.4%	u	16.4µM*	-1.1%	-60.1%	17.0%
CCNC(=S)N=Nc1c(O)n(Cc2ccc(Cl)cc2)c2ccccc12	u	-26.8%	u	u	16.4µM*	4.47µM*
Cc1cc(C)c(Cn2c3ccccc3c3cnn(CC(=O)NCc4cccs4)c(=O)c32)c(C)c1	x	x	20.6µM*	u	14.6µM*	x
CC(C)c1noc(CC2CCN(C(=O)c3cccs3)CC2)n1	x	x	x	38.2%	x	x
O=C(Nc1ccccn1)c1ccc(Cl)c(S(=O)(=O)N2CCOCC2)c1	-12.3%	-12.0%	21.6%	4.4%	3.3%	-14.2%
CC(=O)N1CCCc2cc(S(=O)(=O)N3CCN(c4ccccc4F)CC3)ccc21	x	x	20.6µM*	1.1%	20.6µM*	x
COc1ccc(-n2c(SCC(=O)Nc3ccc(NC(C)=O)cc3)nc3ccccc3c2=O)cc1	-2.6%	u	-23.2%	-31.8%	13µM*	3.9%
CN(C)c1ccc(/C=C/c2ccnc3c(Cl)ccc(Cl)c23)cc1	x	x	10µM*	x	11.2µM*	x
CCN1c2cc(C)ccc2-n2cccc2C12CCN(C(=O)Nc1cc(OC)ccc1OC)CC2	x	x	x	-27.3%	x	x
COc1ccc2cc(C(c3nnnn3CCc3ccccc3)N3CCCC(C)C3)c(=O)[nH]c2c1 (centres undefined)	3.8%	-16.8%	u	u	u	-0.5%[10 µM]
Cc1ccc2nc(N(CCCN(C)C)C(=O)c3ccco3)sc2c1	1.1%	u	u	u	u	9.0%
COC(=O)c1cc2c(-c3ccccc3)c(C)c3ccccn3c-2c1C(=O)OC	-6.5%	u	u	1.7%	u	-31.8%
SMILES	Gal4-VP16 FLuc	ELG1 repair inh	TDP1 cell noCPT	12-LOX inh	TDP1 cell CPT	RORg inh
O=C1N[C@H](CCC(=O)N2CCN(CCc3ccccn3)CC2)C(=O)Nc2ccccc21	x	x	x	-0.2%	x	x
CN(CC(=O)Nc1ccccc1)CC(=O)Nc1ccccc1Cl	-2.0%	u	8.5%	0.4%	-14.2%	13.8%
COc1ccc(C(=O)c2ccccc2)c(OCc2ccccc2C#N)c1	x	x	x	11.2%	x	x
O=C(CC1CCCC1)N1CC[C@@H]2COCCN(Cc3ccccc3)[C@@H]2C1	x	x	x	2.7%	x	x
CCOC(=O)c1c(NC(=O)c2nc(SCC)ncc2Cl)sc2c1CCCC2	x	x	7.0%	-18.9%	11.2%	x
CC(C)(C(=O)N[C@H](CO)c1ccccc1)C(=O)N[C@H](CO)c1ccccc1	4.9%	0.6%	5.1%	3.4%	0.6%	2µM*
CC(C)/C=C(/C(=O)c1ccc(Cl)cc1Cl)n1cncn1	u	-4.3%	20.6µM*	u	u	u
Cn1nc(C(=O)Nc2sc3c(c2C#N)CCCC3)c(Cl)c1C(F)(F)F	x	x	x	7.8%	x	x
COc1cc(C#Cc2c(-c3cncn3C)n(C)c3ccc(-c4ccc(OC)c(OC)c4)cc23)cc(OC)c1	x	7.3µM*	u	-1.3%	u	x
COc1c(C)cc(Br)cc1C(=O)NC(=S)NCc1ccco1	u	-6.6%	u	0.0%	-5.4%	11.2µM*
O=C(O)c1cccc(CC2CCN(C(=O)c3ccc(Cn4cnnn4)cc3)C2)c1 (centres undefined)	x	x	x	6.6%	x	x
Cc1cccc(C(=O)NC(=S)NCc2cccnc2)c1	u	-4.3%	-0.6%	16.8%	-13.5%	15.8µM*
CCOc1ccc(C2c3c(oc4ccc(C)cc4c3=O)C(=O)N2c2nc(C)c(C)s2)cc1OC (centres undefined)	x	x	7.31µM*	u	u	x
O=C(Nc1ccc(Br)cc1)C1CCCN(S(=O)(=O)c2cccnc2)C1 (centres undefined)	-10.0%	u	25.9µM*	10.9%	23.1µM*	43.7%
C/C(=N/NC(=S)NCc1ccccc1)c1ccc(Cl)c(Cl)c1	x	x	x	-24.3%	x	x
CCN(CC)CCNC(=O)c1c(OCCOC)cc(=O)n2c1CCOCC2	x	x	x	35.2%	x	x
Cc1ccc(Nc2nc(-c3ccc(S(=O)(=O)N4CCOCC4)cc3)cs2)cc1Cl	u	4.0%	6.51µM*	1.4%	4.61µM*	u
Cc1cc(=O)c2c(O)cc(O)c(C)c2o1	2.3%	x	20.6µM*	x	u	-36.1%
